PubChem BioAssay (EPA / NIEHS)
Calls of active or inactive are those of the source. The calls were made as follows: active = hit-call score of the fitted dose curve at least 0.9, where 1 is the maximum; inactive = score below 0.9.

Target: Transcription factor E2F1 (Homo sapiens) (UniProt Q01094)
Assay: ATG_E2F_CIS: Attagene CIS-FACTORIAL HepG2 Assay for human E2F Transcription Factor 1 (AID 2282935)
Conditions: HepG2 Attagene cis-reporter, E2F reporter RNA transcripts; actives raise or lower the signal
Protocol: ATG_CIS is a cell-based, multiplexed-readout assay that uses HepG2, a human liver cell line, with measurements taken at 24 hours after chemical dosing in a 24-well plate.ATG_E2F_CIS is one of 52 assay component(s) measured or calculated from the ATG_CIS assay. It is designed to make measurements of mRNA induction, a form of inducible reporter, as detected with fluorescence intensity signals by Reverse transcription polymerase chain reaction (RT-PCR) and Capillary electrophoresis technology.Data from the assay component ATG_E2F_CIS was analyzed into 1 assay endpoint. This assay endpoint, ATG_E2F_CIS, was analyzed with bidirectional fitting relative to DMSO as the negative control and baseline of activity. Using a type of inducible reporter, measures of mRNA for gain or loss-of-signal activity can be used to understand the reporter gene at the transcription factor-level as they relate to the gene E2F1. Furthermore, this assay endpoint can be referred to as a primary readout, because this assay has produced multiple assay endpoints where this one serves a reporter gene function. To generalize the intended target to other relatable targets, this assay endpoint is annotated to the dna binding intended target family, where the subfamily is E2F transcription factor.
Human liver HepG2 cells are transiently transfected with multiple reporter transcription units (MRTUs) in 6-well plates using FuGene 6 reagent (Roche; 3 ml FuGene/1 mg DNA). The MRTU constructs are regulated by a cis-regulating element (promoter). […] A major difference between the CIS and TRANS system is that in CIS activities of endogenous TFs are measured, whereas the TRANS assay evaluates changes in activities of exogenous, chimeric NR-Gal4 proteins. […] At the end of 24 hour incubation, total RNA was isolated using TriZol reagent (Invitrogen). The isolated RNA is then reverse-transcribed using oligo(dT) primer and Mo-MLV reverse transcriptase (Invitrogen) with DNAse I (Ambion) treatment for 30 min. The one-tenth of the produced cDNA was amplified by PCR using Taq DNA polymerase (Invitrogen) and two reporter sequence-specific primers. The PCR products were fluorescently labeled by primer extension with 6-arboxyfluorescein (6-FAM) 5'-labeled reporter sequence-specific primer (2 min at 95 C, 20 s at 68 C and 10 min at 72 C) and these products were digested with 5U of HpaI (New England Biolabs) for 2h at 37 C. The fragments were purified using Qiaquick PCR columns (Qiagen), analyzed on an ABI 3130xL genetic analyzer (Applied Biosystems) with peak positions identified by using a set of X-rhodamine (ROX)-labeled MapMarker1000 molecular weight standards (BioVentures). The raw capillary electrophoresis data was processed using Attagraph software (Attagene).

Transcription factor E2F1 (Homo sapiens), sequence (Q01094 whole entry, looked up): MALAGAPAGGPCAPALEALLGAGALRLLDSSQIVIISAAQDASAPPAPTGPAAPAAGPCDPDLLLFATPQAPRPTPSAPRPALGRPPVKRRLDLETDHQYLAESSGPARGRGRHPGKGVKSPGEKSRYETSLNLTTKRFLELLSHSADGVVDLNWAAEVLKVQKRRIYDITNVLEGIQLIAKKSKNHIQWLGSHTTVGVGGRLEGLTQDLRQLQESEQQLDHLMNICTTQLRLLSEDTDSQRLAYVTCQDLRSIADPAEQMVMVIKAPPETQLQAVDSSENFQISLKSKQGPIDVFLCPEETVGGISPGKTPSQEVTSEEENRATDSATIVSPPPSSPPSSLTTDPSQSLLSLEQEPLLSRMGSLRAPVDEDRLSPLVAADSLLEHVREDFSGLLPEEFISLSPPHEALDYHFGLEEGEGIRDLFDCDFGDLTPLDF

outcome, inactive:
CCCCCCCCO[C@@H]1O[C@H](CO)[C@@H](O)[C@H](O)[C@H]1O, CC/C=C\C/C=C\C/C=C\CCCCCCCC(=O)O, CC1(C)O[C@@H]2C[C@H]3[C@@H]4C[C@H](F)C5=CC(=O)CC[C@]5(C)[C@H]4[C@@H](O)C[C@]3(C)[C@]2(C(=O)CO)O1, Cc1cc(O)c(Cl)c(C)c1Cl, O=C1CCCC1, CC(=O)Nc1nnc(S(N)(=O)=O)s1, COc1cc(NC(=O)CC(C)=O)c(OC)cc1Cl, C=C1C2CCC(C2)C1(C)C (stereo not given), CN(C)c1ccc(N=Nc2ccccc2C(=O)O)cc1, CCN(CC)c1ccc(C(=O)c2ccccc2C(=O)O)c(O)c1, COC(=O)/C=C/C(C)=C\C=C\C(C)=C\C=C\C=C(C)\C=C\C=C(C)\C=C\C(=O)O, O=C1CCCN1CCO, CCCOCCOCCOCCO, Cc1ccc2oc(=O)ccc2c1, CCCCCCCCCCOS(=O)(=O)O, CC1(C)[C@H]2CC[C@]1(C)C(=O)C2, O=C(Cl)c1cc(C(=O)Cl)cc(C(=O)Cl)c1, O=C(Nc1ccccc1)c1ccccc1O, Cc1cnc(NC(=O)C2=C(O)c3ccccc3S(=O)(=O)N2C)s1, CC(=O)Oc1ccc(C)cc1, CNC(=S)NN, COc1ccc(C(Cl)=C(c2ccc(OC)cc2)c2ccc(OC)cc2)cc1, C=C(C)c1cccc(C(C)(C)N=C=O)c1, CC(C)(C)c1n[nH]c(=O)n(N)c1=O, CC(C)(C)C(=O)C=Cc1ccc(Cl)cc1, O=C(O)c1ccccc1Nc1cccc(C(F)(F)F)c1, CCCCC(CC)COC(=O)c1ccccc1O (stereo not given), O=C(O)C(c1ccc(Cl)cc1)c1ccc(Cl)cc1, CC(=O)NS(=O)(=O)c1ccc(N)cc1, CC(C)CCCCCOC(=O)CCS, c1ccc(CCCc2ccncc2)cc1, NC(=O)OCC(COC(N)=O)c1ccccc1, COc1cc(C)ccc1C(C)C, c1cc(C(c2ccc(OCC3CO3)cc2)C(c2ccc(OCC3CO3)cc2)c2ccc(OCC3CO3)cc2)ccc1OCC1CO1 (stereo not given), [Cl][In]([Cl])[Cl], O=S(=O)(O)c1cc(S(=O)(=O)O)c2ccc3c(S(=O)(=O)O)cc(S(=O)(=O)O)c4ccc1c2c43, CC(C)(C)c1ccc(N)cc1, c1c[nH]cn1, CCCCCCCCCCCCCOP(=O)(O)O, O=c1c2ccccc2nnn1CCl
